# Publication PMC7862700, “An all-to-all approach to the identification of sequence-specific readers for epigenetic DNA modifications on cytosine”
# How the values were obtained:
# Test in all cases: DAPPL (digital affinity profiling via proximity ligation, sequencing); 10 mM Tris-HCl pH 7.5, 50 mM NaCl, 1 mM DTT, 4% glycerol, room temperature, 30 min; GST-TFs on glutathione beads, 16-mer random dsDNA library, 0.1% formaldehyde crosslink after washing; high values mean tight binding
# FEV = biological target: T1, FEV (Homo sapiens, UniProt Q99581 1-238); conditions: protein: recombinant; tags: N-terminal GST; dsDNA, one strand shown
# T1 sequence: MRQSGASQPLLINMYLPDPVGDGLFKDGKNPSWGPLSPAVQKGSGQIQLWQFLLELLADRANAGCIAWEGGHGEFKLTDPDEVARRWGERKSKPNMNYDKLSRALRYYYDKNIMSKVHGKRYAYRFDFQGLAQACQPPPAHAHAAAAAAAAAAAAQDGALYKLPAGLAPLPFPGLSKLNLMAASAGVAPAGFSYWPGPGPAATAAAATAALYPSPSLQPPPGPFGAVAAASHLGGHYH
# Summary of the method: (§1)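 Binding signal is each hexamer's read frequency for a factor divided by its frequency in the tag-only sample. The factors were GST-fused human transcription factors from yeast, captured on glutathione beads, DNA-barcoded and pooled with that sample. Pools were incubated with 200 nmole of a random double-stranded 16-mer DNA library in Tris/NaCl/DTT/glycerol buffer at room temperature for 30 min, then washed, crosslinked with 0.1% formaldehyde, proximity-ligated with BsaI/T4 ligase (1 h, 37 °C), PCR-amplified and sequenced on an Illumina NextSeq500.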
# ETV5 = ETV5 (Homo sapiens, UniProt P41161 1-510); conditions: protein: recombinant; tags: N-terminal GST; dsDNA, one strand shown
# Sequence of ETV5 (P41161 whole entry): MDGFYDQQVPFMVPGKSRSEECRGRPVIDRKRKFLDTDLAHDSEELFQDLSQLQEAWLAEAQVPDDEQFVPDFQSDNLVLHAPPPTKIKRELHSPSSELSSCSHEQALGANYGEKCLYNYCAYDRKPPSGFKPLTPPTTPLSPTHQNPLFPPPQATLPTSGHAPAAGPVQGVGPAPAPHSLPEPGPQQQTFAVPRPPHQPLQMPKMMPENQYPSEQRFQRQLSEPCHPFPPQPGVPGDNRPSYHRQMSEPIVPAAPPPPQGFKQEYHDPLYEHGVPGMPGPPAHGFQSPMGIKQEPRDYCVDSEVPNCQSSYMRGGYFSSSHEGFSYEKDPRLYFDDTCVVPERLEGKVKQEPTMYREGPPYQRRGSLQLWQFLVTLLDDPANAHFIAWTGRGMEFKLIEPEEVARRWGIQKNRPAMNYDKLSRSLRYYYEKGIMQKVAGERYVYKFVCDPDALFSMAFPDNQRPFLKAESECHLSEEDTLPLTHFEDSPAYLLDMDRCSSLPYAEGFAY
# Summary of the method: as §1
# HSF1 = HSF1 (Homo sapiens, UniProt Q00613 1-529); conditions: protein: recombinant; tags: N-terminal GST; chain copies: 3; dsDNA, one strand shown
# Sequence of HSF1 (Q00613 whole entry): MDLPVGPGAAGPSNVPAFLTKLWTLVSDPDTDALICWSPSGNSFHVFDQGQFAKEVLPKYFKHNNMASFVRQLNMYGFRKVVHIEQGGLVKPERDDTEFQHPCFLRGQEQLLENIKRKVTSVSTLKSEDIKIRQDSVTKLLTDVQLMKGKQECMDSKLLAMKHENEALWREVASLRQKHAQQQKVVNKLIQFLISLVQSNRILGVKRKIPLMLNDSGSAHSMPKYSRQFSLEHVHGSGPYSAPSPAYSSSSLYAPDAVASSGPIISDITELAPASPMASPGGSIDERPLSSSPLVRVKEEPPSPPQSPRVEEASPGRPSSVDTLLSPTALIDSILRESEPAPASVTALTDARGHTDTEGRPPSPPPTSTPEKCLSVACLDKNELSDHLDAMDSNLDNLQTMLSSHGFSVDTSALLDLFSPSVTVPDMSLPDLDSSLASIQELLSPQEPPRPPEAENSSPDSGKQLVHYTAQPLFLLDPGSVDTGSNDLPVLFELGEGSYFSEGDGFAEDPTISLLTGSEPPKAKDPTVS
# Summary of the method: as §1
# SPIC = biological target: T2, SPIC (Homo sapiens, UniProt Q8N5J4 1-248); conditions: protein: recombinant; tags: N-terminal GST; dsDNA, one strand shown
# T2 sequence: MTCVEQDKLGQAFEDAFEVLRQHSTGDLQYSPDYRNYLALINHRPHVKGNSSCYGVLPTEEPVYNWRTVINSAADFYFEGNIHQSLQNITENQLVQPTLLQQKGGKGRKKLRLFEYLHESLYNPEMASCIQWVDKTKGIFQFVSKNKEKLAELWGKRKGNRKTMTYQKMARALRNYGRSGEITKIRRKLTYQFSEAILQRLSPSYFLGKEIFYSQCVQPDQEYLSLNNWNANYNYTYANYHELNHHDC
# Summary of the method: as §1
# ELF4 = ELF4 (Homo sapiens, UniProt Q99607 1-663); conditions: protein: recombinant; tags: N-terminal GST; dsDNA, one strand shown
# Sequence of ELF4 (Q99607 whole entry): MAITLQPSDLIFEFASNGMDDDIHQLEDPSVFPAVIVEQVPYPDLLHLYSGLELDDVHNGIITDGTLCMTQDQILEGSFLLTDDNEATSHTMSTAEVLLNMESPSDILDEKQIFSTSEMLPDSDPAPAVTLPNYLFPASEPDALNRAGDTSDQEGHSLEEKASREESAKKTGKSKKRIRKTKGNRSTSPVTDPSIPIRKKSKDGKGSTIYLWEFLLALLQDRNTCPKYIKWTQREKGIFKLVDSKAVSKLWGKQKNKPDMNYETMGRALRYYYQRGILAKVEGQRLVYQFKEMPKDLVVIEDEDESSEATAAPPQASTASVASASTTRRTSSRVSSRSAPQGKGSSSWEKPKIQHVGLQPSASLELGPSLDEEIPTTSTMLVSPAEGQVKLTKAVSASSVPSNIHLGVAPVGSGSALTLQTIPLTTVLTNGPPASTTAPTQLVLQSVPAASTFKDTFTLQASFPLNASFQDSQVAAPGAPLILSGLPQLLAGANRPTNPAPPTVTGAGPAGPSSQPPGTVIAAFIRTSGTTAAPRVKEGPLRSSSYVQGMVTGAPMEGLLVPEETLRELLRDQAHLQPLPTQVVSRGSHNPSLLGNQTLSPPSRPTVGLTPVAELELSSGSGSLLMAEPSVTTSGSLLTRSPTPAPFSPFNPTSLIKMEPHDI
# Summary of the method: as §1
# ELK4 = biological target: T3, ELK4 (Homo sapiens, UniProt P28324-2 1-405); conditions: protein: recombinant; tags: N-terminal GST; dsDNA, one strand shown
# T3 sequence: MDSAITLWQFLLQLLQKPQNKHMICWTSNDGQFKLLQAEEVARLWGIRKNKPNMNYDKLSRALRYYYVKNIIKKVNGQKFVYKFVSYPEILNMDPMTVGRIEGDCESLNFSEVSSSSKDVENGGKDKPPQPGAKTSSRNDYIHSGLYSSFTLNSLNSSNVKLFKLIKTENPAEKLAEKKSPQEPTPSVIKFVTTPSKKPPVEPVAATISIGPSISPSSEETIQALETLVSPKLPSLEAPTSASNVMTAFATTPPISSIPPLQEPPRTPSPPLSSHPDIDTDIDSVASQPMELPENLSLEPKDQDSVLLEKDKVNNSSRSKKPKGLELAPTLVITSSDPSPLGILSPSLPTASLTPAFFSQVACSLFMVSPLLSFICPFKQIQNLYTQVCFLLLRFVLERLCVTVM
# Summary of the method: as §1
# ETV2 = biological target: T4, ETV2 (Homo sapiens, UniProt O00321 1-342); conditions: protein: recombinant; tags: N-terminal GST; dsDNA, one strand shown
# T4 sequence: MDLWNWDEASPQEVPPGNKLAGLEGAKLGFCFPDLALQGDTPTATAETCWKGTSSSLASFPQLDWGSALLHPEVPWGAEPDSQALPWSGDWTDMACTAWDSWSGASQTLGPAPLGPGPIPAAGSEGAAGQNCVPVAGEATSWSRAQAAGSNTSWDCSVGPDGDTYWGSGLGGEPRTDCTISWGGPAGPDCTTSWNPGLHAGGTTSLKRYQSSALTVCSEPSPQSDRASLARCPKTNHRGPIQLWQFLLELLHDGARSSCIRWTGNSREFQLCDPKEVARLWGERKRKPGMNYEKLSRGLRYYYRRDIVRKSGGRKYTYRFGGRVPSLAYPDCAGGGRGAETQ
# Summary of the method: as §1
# ELF3 = biological target: T5, ELF3 (Homo sapiens, UniProt P78545 1-371); conditions: protein: recombinant; tags: N-terminal GST; dsDNA, one strand shown
# T5 sequence: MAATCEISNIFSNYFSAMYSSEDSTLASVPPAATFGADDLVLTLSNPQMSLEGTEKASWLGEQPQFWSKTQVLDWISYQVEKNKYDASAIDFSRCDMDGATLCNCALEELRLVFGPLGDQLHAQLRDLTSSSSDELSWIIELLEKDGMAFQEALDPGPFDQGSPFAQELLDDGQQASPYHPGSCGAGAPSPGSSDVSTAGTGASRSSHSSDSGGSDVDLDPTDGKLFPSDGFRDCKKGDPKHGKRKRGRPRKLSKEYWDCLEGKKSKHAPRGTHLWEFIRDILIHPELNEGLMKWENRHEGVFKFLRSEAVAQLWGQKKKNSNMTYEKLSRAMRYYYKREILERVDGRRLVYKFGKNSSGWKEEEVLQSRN
# Summary of the method: as §1
# CRX = CRX (Homo sapiens, UniProt O43186 1-299); conditions: protein: recombinant; tags: N-terminal GST; dsDNA, one strand shown
# Sequence of CRX (O43186 whole entry): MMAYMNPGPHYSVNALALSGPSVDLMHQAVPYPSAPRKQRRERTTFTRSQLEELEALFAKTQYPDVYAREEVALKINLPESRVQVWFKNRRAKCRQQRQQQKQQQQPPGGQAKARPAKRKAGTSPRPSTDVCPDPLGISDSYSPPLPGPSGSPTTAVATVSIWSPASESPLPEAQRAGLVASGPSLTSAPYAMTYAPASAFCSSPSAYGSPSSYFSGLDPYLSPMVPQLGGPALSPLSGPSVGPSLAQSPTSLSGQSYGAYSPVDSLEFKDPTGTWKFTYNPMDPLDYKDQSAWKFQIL
# Summary of the method: as §1
# ETV1 = ETV1 (Homo sapiens, UniProt P50549 1-477); conditions: protein: recombinant; tags: N-terminal GST; dsDNA, one strand shown
# Sequence of ETV1 (P50549 whole entry): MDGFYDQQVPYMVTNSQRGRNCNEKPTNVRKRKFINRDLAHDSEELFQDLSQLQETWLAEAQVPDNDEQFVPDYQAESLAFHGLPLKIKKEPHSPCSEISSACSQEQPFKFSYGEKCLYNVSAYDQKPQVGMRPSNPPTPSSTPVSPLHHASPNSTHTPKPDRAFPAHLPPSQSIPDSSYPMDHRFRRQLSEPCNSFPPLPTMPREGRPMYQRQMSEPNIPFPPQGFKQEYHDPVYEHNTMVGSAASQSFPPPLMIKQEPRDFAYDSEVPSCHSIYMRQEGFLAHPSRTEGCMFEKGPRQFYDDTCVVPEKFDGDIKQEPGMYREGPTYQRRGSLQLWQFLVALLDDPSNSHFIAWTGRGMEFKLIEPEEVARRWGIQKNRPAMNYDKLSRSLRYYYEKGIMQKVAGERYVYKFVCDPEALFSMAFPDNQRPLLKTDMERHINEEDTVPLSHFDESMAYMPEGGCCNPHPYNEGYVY
# Summary of the method: as §1
# ERF = biological target: T6, ERF (Homo sapiens, UniProt P50548 1-548); conditions: protein: recombinant; tags: N-terminal GST; dsDNA, one strand shown
# T6 sequence: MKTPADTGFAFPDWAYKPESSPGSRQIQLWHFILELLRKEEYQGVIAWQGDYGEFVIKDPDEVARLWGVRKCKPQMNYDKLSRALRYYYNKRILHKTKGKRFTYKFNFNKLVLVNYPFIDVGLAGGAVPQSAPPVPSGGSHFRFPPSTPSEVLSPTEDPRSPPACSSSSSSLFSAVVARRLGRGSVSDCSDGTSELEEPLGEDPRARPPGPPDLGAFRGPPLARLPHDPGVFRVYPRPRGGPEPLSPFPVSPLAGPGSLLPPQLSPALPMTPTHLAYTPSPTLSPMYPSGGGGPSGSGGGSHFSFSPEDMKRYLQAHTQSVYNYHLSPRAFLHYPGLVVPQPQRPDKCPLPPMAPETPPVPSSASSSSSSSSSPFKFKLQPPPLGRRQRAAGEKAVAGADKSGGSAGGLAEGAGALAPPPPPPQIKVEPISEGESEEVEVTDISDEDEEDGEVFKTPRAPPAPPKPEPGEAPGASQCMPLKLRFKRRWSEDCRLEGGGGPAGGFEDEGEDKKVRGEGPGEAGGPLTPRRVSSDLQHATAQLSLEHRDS
# Summary of the method: as §1
# ETV3L = biological target: T7, ETV3L (Homo sapiens, UniProt Q6ZN32 1-361); conditions: protein: recombinant; tags: N-terminal GST; dsDNA, one strand shown
# T7 sequence: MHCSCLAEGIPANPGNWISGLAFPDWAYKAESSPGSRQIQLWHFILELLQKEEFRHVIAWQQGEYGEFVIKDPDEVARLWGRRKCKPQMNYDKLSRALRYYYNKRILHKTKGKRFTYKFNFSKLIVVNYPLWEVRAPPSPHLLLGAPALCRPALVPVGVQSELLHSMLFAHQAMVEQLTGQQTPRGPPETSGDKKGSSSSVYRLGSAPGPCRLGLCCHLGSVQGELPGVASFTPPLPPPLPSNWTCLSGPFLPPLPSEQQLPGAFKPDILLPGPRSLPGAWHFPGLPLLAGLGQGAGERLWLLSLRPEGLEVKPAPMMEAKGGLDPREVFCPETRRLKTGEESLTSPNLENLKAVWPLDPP
# Summary of the method: as §1
# ETS2 = biological target: T8, ETS2 (Homo sapiens, UniProt P15036 1-469); conditions: protein: recombinant; tags: N-terminal GST; dsDNA, one strand shown
# T8 sequence: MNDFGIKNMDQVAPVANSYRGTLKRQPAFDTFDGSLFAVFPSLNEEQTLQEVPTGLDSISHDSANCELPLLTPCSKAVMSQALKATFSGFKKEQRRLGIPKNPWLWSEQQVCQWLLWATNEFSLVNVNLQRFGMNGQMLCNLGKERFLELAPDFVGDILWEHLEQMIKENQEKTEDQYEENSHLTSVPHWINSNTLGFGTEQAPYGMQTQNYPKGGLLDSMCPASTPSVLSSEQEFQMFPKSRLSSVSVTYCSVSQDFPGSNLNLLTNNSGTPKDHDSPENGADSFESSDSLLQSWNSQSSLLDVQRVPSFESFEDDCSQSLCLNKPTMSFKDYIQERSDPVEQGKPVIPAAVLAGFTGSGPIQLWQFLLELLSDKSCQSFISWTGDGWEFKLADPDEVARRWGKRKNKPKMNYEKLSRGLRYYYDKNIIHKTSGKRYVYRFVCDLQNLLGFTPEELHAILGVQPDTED
# Summary of the method: as §1
# SPDEF = biological target: T9, SPDEF (Homo sapiens, UniProt O95238 1-335); conditions: protein: recombinant; tags: N-terminal GST; dsDNA, one strand shown
# T9 sequence: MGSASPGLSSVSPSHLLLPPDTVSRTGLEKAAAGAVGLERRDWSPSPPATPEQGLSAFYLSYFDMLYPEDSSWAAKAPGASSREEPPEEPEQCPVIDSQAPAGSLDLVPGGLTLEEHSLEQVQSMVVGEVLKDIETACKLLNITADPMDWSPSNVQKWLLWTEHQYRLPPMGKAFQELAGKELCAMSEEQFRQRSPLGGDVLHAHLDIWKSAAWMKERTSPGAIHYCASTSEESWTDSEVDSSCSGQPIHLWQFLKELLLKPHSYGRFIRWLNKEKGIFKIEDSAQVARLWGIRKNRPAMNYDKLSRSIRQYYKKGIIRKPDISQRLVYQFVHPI
# Summary of the method: as §1
# ETV7 = biological target: T10, ETV7 (Homo sapiens, UniProt Q9Y603 1-341); conditions: protein: recombinant; tags: N-terminal GST; dsDNA, one strand shown
# T10 sequence: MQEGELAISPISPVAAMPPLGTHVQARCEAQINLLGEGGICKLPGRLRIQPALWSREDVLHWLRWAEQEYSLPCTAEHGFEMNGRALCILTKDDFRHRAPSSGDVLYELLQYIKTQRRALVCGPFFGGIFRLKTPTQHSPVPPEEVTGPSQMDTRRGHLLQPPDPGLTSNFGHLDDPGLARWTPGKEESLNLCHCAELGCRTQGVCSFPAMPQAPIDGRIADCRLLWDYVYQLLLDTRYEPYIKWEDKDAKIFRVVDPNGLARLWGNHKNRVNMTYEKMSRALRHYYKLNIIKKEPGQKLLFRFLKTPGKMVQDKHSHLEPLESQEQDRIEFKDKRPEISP
# Summary of the method: as §1
# ELF5 = biological target: T11, ELF5 (Homo sapiens, UniProt Q9UKW6-2 1-255); conditions: protein: recombinant; tags: N-terminal GST; dsDNA, one strand shown
# T11 sequence: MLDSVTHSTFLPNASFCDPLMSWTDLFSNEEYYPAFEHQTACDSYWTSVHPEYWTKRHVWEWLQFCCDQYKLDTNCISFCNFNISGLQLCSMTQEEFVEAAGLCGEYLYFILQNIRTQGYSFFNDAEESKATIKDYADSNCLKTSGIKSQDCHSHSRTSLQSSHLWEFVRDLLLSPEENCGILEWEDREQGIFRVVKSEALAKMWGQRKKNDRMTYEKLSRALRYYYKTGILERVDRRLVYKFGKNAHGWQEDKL
# Summary of the method: as §1
# ETV3 = biological target: T12, ETV3 (Homo sapiens, UniProt P41162-2 1-143); conditions: protein: recombinant; tags: N-terminal GST; dsDNA, one strand shown
# T12 sequence: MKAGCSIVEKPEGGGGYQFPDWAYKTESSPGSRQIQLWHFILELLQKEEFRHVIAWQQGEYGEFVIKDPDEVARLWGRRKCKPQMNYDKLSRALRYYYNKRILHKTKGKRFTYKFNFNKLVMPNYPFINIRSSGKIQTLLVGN
# Summary of the method: as §1
# ETV6 = ETV6 (Homo sapiens, UniProt P41212 1-452); conditions: protein: recombinant; tags: N-terminal GST; dsDNA, one strand shown
# Sequence of ETV6 (P41212 whole entry): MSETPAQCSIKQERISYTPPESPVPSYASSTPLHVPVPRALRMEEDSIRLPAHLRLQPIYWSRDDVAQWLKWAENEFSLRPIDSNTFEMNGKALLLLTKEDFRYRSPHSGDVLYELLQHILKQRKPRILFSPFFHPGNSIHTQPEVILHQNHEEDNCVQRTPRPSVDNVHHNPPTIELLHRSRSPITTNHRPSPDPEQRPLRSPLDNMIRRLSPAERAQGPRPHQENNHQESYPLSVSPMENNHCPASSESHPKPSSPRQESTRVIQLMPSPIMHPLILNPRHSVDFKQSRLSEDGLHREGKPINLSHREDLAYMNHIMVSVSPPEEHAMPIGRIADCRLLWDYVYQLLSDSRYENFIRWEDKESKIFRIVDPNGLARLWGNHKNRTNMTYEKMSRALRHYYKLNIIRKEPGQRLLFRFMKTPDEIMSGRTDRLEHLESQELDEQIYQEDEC
# Summary of the method: as §1
sequence,measurement,setting,value
AAATGT,binding signal,FEV,"1.27 fold enrichment (6-mer frequency, TF over GST control)"
same,binding signal,ETV5,"1.28 fold enrichment (6-mer frequency, TF over GST control)"
same,binding signal,HSF1,"1.19 fold enrichment (6-mer frequency, TF over GST control)"
same,binding signal,SPIC,"1.25 fold enrichment (6-mer frequency, TF over GST control)"
same,binding signal,ELF4,"1.27 fold enrichment (6-mer frequency, TF over GST control)"
same,binding signal,ELK4,"1.4 fold enrichment (6-mer frequency, TF over GST control)"
same,binding signal,ETV2,"1.36 fold enrichment (6-mer frequency, TF over GST control)"
same,binding signal,ELF3,"1.54 fold enrichment (6-mer frequency, TF over GST control)"
same,binding signal,CRX,"1.04 fold enrichment (6-mer frequency, TF over GST control)"
same,binding signal,ETV1,"1.39 fold enrichment (6-mer frequency, TF over GST control)"
same,binding signal,ERF,"1.27 fold enrichment (6-mer frequency, TF over GST control)"
same,binding signal,ETV3L,"1.33 fold enrichment (6-mer frequency, TF over GST control)"
same,binding signal,ETS2,"1.44 fold enrichment (6-mer frequency, TF over GST control)"
same,binding signal,SPDEF,"1.27 fold enrichment (6-mer frequency, TF over GST control)"
same,binding signal,ETV7,"1.27 fold enrichment (6-mer frequency, TF over GST control)"
same,binding signal,ELF5,"1.48 fold enrichment (6-mer frequency, TF over GST control)"
same,binding signal,ETV3,"1.3 fold enrichment (6-mer frequency, TF over GST control)"
same,binding signal,ETV6,"1.31 fold enrichment (6-mer frequency, TF over GST control)"
